From ChEMBL document CHEMBL1961873, “Compounds: GSK PKIS; Assays: Nanosyn kinase panel” (2012)

Columns and labels:
[1] = target: T1, Inhibitor of nuclear factor kappa-B kinase subunit epsilon (Homo sapiens) (UniProt Q14164); details: at 1 µM;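 note: reported values are averaged percent inhibition figures against human IKKε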
T1 sequence (whole entry): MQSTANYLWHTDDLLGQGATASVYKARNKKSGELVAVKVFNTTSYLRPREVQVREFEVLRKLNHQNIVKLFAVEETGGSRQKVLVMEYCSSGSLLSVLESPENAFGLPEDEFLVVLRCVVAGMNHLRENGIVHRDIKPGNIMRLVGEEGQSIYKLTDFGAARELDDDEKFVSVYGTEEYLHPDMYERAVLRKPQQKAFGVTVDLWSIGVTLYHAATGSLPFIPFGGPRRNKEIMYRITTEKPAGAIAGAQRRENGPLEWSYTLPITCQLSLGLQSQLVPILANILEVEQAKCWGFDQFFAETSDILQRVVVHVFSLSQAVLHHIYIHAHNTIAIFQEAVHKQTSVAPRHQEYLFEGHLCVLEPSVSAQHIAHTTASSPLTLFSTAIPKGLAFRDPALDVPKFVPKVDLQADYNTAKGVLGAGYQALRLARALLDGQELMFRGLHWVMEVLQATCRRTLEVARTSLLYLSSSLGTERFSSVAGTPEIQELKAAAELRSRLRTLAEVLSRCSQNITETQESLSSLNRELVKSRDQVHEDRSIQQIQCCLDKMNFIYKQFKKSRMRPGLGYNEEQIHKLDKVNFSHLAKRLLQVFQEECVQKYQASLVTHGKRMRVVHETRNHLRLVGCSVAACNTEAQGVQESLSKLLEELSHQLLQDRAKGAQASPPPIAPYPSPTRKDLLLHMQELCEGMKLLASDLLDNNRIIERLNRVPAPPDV

[2] = target: T2, Serine/threonine-protein kinase Nek1 (Homo sapiens) (UniProt Q96PY6); details: at 0.1 µM
T2 sequence (whole entry): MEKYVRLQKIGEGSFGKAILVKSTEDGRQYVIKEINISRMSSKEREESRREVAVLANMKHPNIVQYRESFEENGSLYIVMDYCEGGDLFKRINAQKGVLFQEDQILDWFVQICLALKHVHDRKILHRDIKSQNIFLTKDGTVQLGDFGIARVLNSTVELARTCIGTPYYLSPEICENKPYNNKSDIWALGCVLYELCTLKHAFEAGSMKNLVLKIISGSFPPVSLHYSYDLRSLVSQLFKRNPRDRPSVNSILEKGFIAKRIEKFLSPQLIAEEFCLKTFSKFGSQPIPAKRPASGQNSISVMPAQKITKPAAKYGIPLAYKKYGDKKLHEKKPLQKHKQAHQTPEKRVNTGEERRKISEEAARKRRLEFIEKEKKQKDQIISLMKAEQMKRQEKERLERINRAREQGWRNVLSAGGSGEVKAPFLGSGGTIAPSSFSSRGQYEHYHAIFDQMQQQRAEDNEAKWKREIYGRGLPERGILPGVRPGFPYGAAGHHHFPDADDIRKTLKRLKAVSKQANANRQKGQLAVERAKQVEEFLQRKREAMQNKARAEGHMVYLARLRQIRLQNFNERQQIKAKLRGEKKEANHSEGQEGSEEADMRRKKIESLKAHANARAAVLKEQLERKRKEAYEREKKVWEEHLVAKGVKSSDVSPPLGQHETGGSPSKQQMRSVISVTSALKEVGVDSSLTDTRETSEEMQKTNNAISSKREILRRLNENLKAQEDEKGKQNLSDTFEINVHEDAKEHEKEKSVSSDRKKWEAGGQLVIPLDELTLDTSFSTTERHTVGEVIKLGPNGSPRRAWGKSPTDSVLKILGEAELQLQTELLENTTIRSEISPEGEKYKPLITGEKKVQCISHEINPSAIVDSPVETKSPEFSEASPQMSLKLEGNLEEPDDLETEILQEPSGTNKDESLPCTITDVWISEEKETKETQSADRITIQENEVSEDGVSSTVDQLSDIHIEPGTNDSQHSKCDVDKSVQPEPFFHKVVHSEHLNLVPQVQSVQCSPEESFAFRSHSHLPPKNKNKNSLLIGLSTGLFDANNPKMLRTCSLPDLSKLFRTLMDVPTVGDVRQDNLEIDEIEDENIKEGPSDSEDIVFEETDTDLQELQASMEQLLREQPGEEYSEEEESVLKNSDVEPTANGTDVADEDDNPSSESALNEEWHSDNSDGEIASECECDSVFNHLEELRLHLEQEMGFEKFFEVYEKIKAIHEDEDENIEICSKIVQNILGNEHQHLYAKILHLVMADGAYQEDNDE

[3] = target: T2, Serine/threonine-protein kinase Nek1 (Homo sapiens); details: at 1 µM
[4] = target: T3, Serine/threonine-protein kinase Nek2 (Homo sapiens) (UniProt P51955); details: at 0.1 µM
T3 sequence (whole entry): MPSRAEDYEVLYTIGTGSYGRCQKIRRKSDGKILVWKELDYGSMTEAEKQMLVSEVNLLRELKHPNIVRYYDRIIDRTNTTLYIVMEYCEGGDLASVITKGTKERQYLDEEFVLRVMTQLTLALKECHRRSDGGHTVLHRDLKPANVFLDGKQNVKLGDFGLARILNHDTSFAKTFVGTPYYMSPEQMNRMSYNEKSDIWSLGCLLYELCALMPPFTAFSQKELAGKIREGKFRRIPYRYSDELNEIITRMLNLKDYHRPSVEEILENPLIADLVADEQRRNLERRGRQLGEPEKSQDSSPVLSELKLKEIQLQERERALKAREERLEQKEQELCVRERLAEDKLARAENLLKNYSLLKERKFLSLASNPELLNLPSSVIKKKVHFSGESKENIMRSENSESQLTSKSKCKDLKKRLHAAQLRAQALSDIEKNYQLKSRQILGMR

[5] = target: T3, Serine/threonine-protein kinase Nek2 (Homo sapiens); details: at 1 µM
[6] = target: Serine/threonine-protein kinase Nek6 (Homo sapiens) (UniProt Q9HC98); details: at 0.1 µM
Chain of Serine/threonine-protein kinase Nek6 (Homo sapiens) (Q9HC98 whole entry): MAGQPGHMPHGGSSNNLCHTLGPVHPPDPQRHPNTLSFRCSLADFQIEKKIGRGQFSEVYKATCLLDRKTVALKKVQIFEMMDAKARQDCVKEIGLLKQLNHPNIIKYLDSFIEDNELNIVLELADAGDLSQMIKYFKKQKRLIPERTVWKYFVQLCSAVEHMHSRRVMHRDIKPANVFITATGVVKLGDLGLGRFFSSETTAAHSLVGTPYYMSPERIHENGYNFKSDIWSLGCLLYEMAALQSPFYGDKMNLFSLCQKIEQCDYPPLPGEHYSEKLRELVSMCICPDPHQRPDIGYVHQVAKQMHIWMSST

[7] = target: Serine/threonine-protein kinase Nek6 (Homo sapiens) (UniProt Q9HC98); details: at 1 µM
[8] = target: Serine/threonine-protein kinase Nek7 (Homo sapiens) (UniProt Q8TDX7); details: at 0.1 µM
Chain of Serine/threonine-protein kinase Nek7 (Homo sapiens) (Q8TDX7 whole entry, looked up): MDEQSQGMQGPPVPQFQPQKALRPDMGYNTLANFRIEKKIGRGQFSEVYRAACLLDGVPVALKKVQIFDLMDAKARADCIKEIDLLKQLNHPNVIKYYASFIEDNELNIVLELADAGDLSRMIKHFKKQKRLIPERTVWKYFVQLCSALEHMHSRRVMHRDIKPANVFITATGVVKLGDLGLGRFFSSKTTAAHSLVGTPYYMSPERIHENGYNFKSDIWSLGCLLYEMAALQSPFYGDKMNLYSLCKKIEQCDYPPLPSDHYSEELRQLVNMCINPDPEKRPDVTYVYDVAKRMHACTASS

[9] = target: Serine/threonine-protein kinase Nek7 (Homo sapiens) (UniProt Q8TDX7); details: at 1 µM
[10] = target: T4, Serine/threonine-protein kinase Nek9 (Homo sapiens) (UniProt Q8TD19); details: at 0.1 µM
T4 sequence (whole entry): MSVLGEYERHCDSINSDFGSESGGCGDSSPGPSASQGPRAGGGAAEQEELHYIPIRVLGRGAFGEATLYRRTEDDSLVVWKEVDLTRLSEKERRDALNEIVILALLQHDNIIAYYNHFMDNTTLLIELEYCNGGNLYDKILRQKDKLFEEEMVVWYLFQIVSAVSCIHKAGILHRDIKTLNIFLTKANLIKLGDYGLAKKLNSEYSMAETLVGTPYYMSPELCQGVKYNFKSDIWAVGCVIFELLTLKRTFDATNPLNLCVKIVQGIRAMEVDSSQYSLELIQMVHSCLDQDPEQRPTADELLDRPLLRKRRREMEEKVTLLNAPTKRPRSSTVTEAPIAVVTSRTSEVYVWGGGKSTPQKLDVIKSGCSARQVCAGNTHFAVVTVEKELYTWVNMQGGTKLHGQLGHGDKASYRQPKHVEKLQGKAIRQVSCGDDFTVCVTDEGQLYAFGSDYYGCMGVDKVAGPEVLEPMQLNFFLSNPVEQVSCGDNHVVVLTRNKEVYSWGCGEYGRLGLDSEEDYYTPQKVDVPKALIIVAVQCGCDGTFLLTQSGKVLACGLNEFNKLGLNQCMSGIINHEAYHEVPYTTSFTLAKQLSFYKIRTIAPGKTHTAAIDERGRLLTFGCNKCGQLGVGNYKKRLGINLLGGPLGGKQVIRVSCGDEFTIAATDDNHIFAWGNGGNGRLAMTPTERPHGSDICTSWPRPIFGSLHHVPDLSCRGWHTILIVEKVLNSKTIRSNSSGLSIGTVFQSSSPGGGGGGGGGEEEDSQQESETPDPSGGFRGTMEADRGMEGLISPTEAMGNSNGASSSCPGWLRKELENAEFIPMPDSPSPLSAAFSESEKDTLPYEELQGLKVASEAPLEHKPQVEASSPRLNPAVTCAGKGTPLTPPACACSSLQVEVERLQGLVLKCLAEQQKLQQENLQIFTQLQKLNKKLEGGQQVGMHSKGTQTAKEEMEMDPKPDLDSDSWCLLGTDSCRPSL

[11] = target: T4, Serine/threonine-protein kinase Nek9 (Homo sapiens); details: at 1 µM
[12] = target: Serine/threonine-protein kinase PLK1 (Homo sapiens) (UniProt P53350); details: at 0.1 µM
Chain of Serine/threonine-protein kinase PLK1 (Homo sapiens) (P53350 whole entry): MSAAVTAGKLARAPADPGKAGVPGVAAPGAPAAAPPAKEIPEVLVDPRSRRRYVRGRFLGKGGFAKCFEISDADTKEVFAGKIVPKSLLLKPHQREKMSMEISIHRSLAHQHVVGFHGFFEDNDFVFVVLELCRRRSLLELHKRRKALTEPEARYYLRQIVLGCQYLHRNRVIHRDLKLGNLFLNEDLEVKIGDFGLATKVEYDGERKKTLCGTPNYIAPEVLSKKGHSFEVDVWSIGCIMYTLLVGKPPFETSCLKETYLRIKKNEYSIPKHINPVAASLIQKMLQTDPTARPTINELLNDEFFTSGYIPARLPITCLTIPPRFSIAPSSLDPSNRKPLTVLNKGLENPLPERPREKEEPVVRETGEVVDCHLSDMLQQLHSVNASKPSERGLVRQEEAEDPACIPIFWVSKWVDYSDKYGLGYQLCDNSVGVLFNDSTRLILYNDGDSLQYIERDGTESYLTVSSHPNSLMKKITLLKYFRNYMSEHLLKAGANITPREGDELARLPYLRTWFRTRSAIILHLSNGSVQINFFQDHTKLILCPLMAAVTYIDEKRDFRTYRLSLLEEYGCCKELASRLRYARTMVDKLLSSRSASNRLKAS

[13] = target: Serine/threonine-protein kinase PLK1 (Homo sapiens) (UniProt P53350); details: at 1 µM
[14] = target: T5, Dual specificity protein kinase TTK (Homo sapiens) (UniProt P33981); details: at 0.1 µM
T5 sequence (whole entry): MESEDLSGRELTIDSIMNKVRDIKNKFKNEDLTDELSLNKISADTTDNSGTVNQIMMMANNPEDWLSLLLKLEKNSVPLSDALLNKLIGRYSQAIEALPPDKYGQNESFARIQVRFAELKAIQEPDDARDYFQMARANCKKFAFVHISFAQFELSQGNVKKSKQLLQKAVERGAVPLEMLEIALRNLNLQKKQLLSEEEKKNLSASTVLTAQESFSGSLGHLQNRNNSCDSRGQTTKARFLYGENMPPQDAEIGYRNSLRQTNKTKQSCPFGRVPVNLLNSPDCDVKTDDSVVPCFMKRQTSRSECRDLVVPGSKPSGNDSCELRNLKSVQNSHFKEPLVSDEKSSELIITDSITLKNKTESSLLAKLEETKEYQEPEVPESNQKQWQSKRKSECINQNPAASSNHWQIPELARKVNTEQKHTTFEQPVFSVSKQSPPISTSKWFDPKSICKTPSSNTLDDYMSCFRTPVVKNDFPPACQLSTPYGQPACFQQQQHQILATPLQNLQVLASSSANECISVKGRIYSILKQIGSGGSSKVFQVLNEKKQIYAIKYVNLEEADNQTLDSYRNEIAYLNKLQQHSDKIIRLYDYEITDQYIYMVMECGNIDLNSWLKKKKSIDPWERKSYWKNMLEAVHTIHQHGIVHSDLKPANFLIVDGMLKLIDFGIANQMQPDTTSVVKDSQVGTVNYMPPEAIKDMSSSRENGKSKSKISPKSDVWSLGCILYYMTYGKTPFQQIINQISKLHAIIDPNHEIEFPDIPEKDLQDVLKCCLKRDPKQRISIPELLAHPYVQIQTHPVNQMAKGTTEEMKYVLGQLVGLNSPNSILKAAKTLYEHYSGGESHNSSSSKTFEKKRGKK

[15] = tested on: T6, Receptor-type tyrosine-protein kinase FLT3 (Homo sapiens), P36888 [D835Y]; details: at 1 µM
T6 sequence (whole entry): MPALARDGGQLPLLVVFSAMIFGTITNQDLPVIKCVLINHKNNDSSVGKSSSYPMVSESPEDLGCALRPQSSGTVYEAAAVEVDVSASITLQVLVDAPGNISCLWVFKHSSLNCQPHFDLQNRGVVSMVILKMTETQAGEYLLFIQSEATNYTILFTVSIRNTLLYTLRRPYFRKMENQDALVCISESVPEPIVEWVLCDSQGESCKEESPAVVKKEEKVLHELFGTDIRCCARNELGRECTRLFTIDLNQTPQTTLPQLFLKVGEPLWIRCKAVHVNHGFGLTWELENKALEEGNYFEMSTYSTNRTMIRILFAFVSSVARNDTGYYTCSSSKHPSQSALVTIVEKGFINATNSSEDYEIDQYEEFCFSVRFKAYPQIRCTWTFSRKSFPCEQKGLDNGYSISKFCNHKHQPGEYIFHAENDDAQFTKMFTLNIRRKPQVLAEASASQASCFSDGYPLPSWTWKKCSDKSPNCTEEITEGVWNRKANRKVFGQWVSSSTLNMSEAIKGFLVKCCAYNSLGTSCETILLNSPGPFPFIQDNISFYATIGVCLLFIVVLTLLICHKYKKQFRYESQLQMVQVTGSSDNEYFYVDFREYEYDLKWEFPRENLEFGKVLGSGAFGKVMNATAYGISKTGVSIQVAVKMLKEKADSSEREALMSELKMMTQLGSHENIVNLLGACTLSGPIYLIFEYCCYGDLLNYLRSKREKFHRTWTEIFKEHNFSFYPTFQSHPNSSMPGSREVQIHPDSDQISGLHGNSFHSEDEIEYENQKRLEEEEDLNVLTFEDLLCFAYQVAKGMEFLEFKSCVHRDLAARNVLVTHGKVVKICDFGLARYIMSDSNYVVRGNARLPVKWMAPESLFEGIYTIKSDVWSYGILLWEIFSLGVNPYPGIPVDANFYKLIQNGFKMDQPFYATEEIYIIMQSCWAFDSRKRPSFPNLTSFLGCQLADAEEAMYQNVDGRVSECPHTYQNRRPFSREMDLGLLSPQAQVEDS

[16] = target: Vascular endothelial growth factor receptor 3 (Homo sapiens) (UniProt P35916); details: at 0.1 µM
Chain of Vascular endothelial growth factor receptor 3 (Homo sapiens) (P35916 whole entry): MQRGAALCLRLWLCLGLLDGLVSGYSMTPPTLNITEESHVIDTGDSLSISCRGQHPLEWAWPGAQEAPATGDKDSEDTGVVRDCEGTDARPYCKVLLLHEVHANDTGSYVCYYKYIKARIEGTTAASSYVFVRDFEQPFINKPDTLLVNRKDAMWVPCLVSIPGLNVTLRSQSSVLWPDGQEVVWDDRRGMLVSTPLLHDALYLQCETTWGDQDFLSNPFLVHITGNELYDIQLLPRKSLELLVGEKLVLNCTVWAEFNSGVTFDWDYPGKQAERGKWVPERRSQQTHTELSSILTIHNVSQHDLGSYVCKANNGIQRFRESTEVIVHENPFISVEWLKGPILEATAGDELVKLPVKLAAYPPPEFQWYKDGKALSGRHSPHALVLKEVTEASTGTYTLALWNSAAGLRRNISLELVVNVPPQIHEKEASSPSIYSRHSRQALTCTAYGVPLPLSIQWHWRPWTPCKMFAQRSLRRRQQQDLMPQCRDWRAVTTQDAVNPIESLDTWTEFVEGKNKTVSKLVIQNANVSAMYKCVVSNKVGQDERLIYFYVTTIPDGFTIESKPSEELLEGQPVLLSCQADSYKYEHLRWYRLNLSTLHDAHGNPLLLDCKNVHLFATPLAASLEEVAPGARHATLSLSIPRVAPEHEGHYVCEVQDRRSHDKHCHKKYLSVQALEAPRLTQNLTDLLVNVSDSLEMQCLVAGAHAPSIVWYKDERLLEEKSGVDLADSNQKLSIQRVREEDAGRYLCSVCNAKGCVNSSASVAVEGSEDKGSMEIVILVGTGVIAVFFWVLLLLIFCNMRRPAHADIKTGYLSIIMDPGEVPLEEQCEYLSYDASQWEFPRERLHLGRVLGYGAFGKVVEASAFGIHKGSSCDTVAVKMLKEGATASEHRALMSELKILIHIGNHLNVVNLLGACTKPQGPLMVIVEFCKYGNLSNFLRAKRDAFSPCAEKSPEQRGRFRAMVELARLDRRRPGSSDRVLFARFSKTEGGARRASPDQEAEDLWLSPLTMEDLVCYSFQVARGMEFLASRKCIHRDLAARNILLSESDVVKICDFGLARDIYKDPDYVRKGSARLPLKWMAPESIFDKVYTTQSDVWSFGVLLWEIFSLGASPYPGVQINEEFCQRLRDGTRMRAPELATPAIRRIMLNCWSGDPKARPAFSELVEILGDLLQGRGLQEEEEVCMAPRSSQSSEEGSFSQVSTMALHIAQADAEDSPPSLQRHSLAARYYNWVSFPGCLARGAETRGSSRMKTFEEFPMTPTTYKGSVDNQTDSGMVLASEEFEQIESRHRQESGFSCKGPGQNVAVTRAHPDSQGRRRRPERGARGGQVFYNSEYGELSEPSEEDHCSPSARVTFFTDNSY

[17] = target: Vascular endothelial growth factor receptor 3 (Homo sapiens) (UniProt P35916); details: at 1 µM
[18] = target: Macrophage colony-stimulating factor 1 receptor (Homo sapiens) (UniProt P07333); details: at 0.1 µM
Chain of Macrophage colony-stimulating factor 1 receptor (Homo sapiens) (P07333 whole entry): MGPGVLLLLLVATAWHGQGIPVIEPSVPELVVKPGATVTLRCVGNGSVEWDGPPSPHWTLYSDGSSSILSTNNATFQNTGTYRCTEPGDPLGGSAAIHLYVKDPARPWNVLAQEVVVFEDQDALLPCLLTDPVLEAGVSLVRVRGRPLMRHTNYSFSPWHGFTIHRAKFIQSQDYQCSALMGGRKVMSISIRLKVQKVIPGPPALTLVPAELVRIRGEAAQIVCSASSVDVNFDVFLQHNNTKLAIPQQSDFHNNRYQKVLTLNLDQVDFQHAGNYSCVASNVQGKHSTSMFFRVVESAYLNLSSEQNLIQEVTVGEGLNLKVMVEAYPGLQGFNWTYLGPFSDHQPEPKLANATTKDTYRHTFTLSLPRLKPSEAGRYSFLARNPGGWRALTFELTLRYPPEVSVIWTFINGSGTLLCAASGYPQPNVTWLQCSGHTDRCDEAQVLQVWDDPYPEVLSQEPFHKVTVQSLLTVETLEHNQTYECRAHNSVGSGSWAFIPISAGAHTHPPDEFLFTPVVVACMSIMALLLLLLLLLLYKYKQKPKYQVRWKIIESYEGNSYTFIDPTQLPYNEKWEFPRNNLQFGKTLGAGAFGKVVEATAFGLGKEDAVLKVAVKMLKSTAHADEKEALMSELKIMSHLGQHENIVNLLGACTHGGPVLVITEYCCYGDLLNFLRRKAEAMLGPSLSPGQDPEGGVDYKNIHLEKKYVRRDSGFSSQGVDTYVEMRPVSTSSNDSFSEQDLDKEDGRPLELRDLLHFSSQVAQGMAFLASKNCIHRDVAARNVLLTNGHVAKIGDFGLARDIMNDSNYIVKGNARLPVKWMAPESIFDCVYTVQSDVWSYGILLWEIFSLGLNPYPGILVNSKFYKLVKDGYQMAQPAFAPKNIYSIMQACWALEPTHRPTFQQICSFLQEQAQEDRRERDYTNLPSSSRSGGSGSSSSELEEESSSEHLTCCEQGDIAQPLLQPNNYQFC

[19] = target: Macrophage colony-stimulating factor 1 receptor (Homo sapiens) (UniProt P07333); details: at 1 µM
[20] = target: Tyrosine-protein kinase Fyn (Homo sapiens) (UniProt P06241); details: at 0.1 µM
Chain of Tyrosine-protein kinase Fyn (Homo sapiens) (P06241 2-537 limits assumed): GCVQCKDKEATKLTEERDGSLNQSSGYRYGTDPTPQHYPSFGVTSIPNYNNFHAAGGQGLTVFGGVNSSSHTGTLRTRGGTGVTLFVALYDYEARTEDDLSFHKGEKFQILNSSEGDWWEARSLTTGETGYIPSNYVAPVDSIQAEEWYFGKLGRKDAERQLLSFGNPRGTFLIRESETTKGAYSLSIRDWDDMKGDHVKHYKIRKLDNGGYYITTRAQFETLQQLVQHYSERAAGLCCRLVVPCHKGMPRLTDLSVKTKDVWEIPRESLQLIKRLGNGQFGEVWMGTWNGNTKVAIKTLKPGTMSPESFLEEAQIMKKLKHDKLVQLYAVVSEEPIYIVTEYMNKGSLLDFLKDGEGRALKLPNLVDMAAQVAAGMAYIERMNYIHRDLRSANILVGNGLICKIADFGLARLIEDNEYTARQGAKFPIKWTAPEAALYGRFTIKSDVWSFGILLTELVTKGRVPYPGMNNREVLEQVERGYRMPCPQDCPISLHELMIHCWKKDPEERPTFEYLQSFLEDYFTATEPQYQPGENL

Row | Structure (SMILES) | inhibition [1] [%] | inhibition [2] [%] | inhibition [3] [%] | inhibition [4] [%] | inhibition [5] [%] | inhibition [6] [%] | inhibition [7] [%] | inhibition [8] [%] | inhibition [9] [%] | inhibition [10] [%] | inhibition [11] [%] | inhibition [12] [%] | inhibition [13] [%] | inhibition [14] [%] | inhibition [15] [%] | inhibition [16] [%] | inhibition [17] [%] | inhibition [18] [%] | inhibition [19] [%] | inhibition [20] [%]
1 | CN1CCC(n2cnc(-c3ccc(F)cc3)c2-c2ccnc(Nc3ccccc3)n2)CC1 | 6.75 | 1.95 | 2.29 | 2.54 | 3.52 | 4.42 | 3.58 | 2.94 | 2.65 | 5.58 | 10.1 | 6.81 | 2.65 | 9.56 | 2.38 | 0.02 | 1.32 | -1.19 | 4.11 | 0.05
2 | Nc1nc(-c2cccc(Cl)c2)c(-c2ccc3ncccc3n2)s1 | 8.93 | 2.49 | 6.68 | 5.95 | 4.63 | 3.94 | 6.59 | 1.99 | 4.09 | 6.55 | 12.5 | 3.47 | 4.49 | 14 | 0.82 | 0.27 | 9.77 | 1.82 | 2.3 | 4.49
